Experimental data taken from the supplement of paper PMC10849652.
Targets with a hit are over-represented here; the source holds about 8,800 in all. About 0.5% of all pairs of compound and target were hits.

Legend:
Test in all cases: log2 fold change, soluble protein after heating vs DMSO (PISA); higher = thermal stabilisation; K562 lysate, 10 uM; active = over 0.2 and 3.5 SD of the protein, either way, in both replicates (recomputed)
vemurafenib = compound: CCCS(=O)(=O)Nc1ccc(F)c(C(=O)c2c[nH]c3ncc(-c4ccc(Cl)cc4)cc23)c1F [vemurafenib]
How it was run: (§1)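 Soluble protein was defined as the supernatant remaining after 21,000xg for 90 min, following pooling of heated aliquots and adjustment to 0.5% NP-40 at 4°C. Before that, crude K562 extract at 1 mg/mL protein in PBS pH 7.4 with 1 mM MgCl2 was treated with 10 μM compound for 30 min and heated for 3 min across 48°C-58°C. Quantification used TMTpro 16plex LC-MS/MS with channel sums equalised, and values are log-two fold changes in thermal stability relative to solvent controls from duplicates.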

[1] = compound: CCCS(=O)(=O)Nc1ccc(F)c(C(=O)c2c[nH]c3ncc(Cl)cc23)c1F
How it was run: as §1

barasertib = compound: CCN(CCCOc1ccc2c(Nc3cc(CC(=O)Nc4cccc(F)c4)[nH]n3)ncnc2c1)CCOP(=O)(O)O [barasertib]
How it was run: as §1

[2] = compound: CC[C@@H]1C(=O)N(C)c2cnc(Nc3ccc(C(=O)NC4CCN(C)CC4)cc3OC)nc2N1C1CCCC1
How it was run: as §1

volasertib = compound: CC[C@@H]1C(=O)N(C)c2cnc(Nc3ccc(C(=O)N[C@H]4CC[C@H](N5CCN(CC6CC6)CC5)CC4)cc3OC)nc2N1C(C)C [volasertib]
How it was run: as §1

[3] = compound: CCn1c(C(=O)N(C2CC2)C2CC2)cc2c3c(ncn3C)c(Nc3cc(C)n(C)n3)nc21
How it was run: as §1

[4] = compound: CCn1cc(-c2ccnc3[nH]c(-c4cccc(CN(C)C)c4)cc23)c(-c2ccc(NC(=O)N(C)C)cc2)n1
How it was run: as §1

[5] = compound: CN1CCC(CNc2ccc3ncc(-c4cccc(OC(F)(F)F)c4)n3n2)CC1
How it was run: as §1

saracatinib = compound: CN1CCN(CCOc2cc(OC3CCOCC3)c3c(Nc4c(Cl)ccc5c4OCO5)ncnc3c2)CC1 [saracatinib]
How it was run: as §1

sotrastaurin = compound: CN1CCN(c2nc(C3=C(c4c[nH]c5ccccc45)C(=O)NC3=O)c3ccccc3n2)CC1 [sotrastaurin]
How it was run: as §1

Measured: log2 fold change

NR3C1 isoform 3 (UniProt P04150)
inactive: vemurafenib -0.138 | [1] 0.027 | barasertib -0.385 | [2] -0.086 | volasertib -0.046 | [3] 0.001 | [4] 0.07 | [5] -0.081 | saracatinib 0.072 | sotrastaurin -0.016

MTOR (UniProt P42345)
inactive: vemurafenib 0.026 | [1] 0.015 | barasertib 0.052 | [2] -0.045 | volasertib -0.044 | [3] -0.006 | [4] -0.04 | [5] -0.031 | saracatinib 0.005 | sotrastaurin 0.03

NARF (UniProt Q9UHQ1)
inactive: vemurafenib 0.035 | [1] 0.035 | barasertib 0.028 | [2] 0.011 | volasertib 0.135 | [3] -0.025 | [4] -0.055 | [5] 0.014 | saracatinib 0.023 | sotrastaurin 0.049

MTHFD1, A0A384N5Y3
inactive: vemurafenib 0.058 | [1] 0.011 | barasertib 0.017 | [2] -0.06 | volasertib -0.112 | [3] 0.059 | [4] 0.008 | [5] -0.053 | saracatinib -0.012 | sotrastaurin 0.039

NFATC2 (UniProt Q13469)
UniProt Q13469, sequence (Q13469 whole entry, looked up): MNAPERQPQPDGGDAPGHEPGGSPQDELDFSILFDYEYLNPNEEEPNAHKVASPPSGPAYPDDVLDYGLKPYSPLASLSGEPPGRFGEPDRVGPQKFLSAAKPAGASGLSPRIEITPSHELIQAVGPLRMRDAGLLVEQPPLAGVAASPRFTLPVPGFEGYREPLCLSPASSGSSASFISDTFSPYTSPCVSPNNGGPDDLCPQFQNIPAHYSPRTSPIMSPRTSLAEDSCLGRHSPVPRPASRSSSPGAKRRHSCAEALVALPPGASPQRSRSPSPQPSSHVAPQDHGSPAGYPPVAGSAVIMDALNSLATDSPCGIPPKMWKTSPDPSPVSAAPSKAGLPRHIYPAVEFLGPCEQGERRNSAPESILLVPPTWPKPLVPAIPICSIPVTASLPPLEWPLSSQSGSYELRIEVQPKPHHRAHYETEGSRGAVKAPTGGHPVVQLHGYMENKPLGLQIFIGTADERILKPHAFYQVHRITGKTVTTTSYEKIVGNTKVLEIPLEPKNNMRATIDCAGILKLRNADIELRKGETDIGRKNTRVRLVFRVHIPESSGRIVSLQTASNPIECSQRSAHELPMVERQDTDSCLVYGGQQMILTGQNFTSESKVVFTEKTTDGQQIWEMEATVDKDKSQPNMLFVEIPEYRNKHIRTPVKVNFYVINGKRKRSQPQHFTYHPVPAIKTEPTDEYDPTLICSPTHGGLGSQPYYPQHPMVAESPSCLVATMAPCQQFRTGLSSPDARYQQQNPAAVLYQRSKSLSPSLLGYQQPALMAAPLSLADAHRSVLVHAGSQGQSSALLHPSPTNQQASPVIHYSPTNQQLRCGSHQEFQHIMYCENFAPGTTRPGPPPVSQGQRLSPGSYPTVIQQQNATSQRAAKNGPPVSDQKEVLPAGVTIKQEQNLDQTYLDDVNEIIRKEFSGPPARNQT
inactive: vemurafenib -0.029 | [1] 0.032 | barasertib 0.011 | [2] 0.03 | volasertib -0.069 | [3] -0.006 | [4] 0.011 | [5] -0.002 | saracatinib 0.014 | sotrastaurin -0.016

NFKBIE (UniProt O00221)
UniProt O00221, sequence (O00221 whole entry, looked up): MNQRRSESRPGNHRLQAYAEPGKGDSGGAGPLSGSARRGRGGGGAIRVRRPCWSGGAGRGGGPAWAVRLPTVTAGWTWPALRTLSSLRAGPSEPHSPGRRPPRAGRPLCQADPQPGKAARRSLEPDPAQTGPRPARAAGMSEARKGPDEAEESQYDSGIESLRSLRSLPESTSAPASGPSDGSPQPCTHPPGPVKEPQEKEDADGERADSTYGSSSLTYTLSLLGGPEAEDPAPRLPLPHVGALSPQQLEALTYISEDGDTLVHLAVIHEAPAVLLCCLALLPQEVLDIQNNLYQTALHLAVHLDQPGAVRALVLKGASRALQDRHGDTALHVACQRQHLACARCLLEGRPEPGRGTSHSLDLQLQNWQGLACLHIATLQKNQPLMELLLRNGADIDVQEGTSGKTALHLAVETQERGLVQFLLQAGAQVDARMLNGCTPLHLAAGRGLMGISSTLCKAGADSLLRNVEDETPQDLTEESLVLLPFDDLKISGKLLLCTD
inactive: vemurafenib 0.046 | [1] 0.051 | barasertib 0.174 | [2] 0.081 | volasertib -0.106 | [3] -0.024 | [4] -0.07 | [5] -0.045 | saracatinib -0.123 | sotrastaurin -0.025

NTMT1 (UniProt Q9BV86)
UniProt Q9BV86, sequence (Q9BV86 whole entry, looked up): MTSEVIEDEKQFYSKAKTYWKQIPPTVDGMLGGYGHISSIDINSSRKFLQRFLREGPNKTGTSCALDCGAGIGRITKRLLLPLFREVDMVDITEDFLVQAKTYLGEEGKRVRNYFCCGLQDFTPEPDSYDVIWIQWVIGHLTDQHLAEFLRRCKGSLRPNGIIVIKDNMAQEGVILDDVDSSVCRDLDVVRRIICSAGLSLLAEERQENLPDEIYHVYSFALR
inactive: vemurafenib 0.023 | [1] 0.026 | barasertib 0.026 | [2] -0.029 | volasertib -0.024 | [3] 0.015 | [4] 0.055 | [5] -0.101 | saracatinib 0.008 | sotrastaurin 0.056

PAK4 (UniProt O96013)
UniProt O96013, sequence (O96013 whole entry, looked up): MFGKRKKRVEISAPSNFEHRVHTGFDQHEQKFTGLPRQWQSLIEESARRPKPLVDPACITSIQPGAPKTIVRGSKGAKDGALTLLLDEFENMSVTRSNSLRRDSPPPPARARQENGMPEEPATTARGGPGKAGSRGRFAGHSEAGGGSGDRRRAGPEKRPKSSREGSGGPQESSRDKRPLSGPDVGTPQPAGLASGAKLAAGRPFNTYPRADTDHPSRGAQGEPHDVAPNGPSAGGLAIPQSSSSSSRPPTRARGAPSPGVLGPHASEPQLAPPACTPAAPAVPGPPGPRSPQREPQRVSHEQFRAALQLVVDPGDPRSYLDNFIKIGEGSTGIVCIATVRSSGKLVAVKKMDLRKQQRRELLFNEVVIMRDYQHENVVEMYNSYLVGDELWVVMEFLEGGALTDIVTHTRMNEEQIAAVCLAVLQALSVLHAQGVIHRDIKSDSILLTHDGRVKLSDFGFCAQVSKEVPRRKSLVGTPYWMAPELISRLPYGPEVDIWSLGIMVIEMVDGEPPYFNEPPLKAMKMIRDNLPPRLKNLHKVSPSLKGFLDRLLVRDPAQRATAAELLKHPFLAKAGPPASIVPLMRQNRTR
inactive: vemurafenib -0.016 | [1] -0.06 | barasertib -0.005 | [2] -0.131 | volasertib -0.134 | [3] 0.259 | [4] 0.02 | [5] 0.3 | saracatinib -0.018 | sotrastaurin 0.063

NADK2 (UniProt Q4G0N4)
inactive: vemurafenib 0.024 | [1] -0.013 | barasertib 0.034 | [2] 0.078 | volasertib 0.008 | [3] -0.016 | [4] -0.019 | [5] 0.02 | saracatinib -0.035 | sotrastaurin -0.036

NDUFS1 isoform 2 (UniProt P28331)
UniProt P28331, sequence (P28331 whole entry, looked up): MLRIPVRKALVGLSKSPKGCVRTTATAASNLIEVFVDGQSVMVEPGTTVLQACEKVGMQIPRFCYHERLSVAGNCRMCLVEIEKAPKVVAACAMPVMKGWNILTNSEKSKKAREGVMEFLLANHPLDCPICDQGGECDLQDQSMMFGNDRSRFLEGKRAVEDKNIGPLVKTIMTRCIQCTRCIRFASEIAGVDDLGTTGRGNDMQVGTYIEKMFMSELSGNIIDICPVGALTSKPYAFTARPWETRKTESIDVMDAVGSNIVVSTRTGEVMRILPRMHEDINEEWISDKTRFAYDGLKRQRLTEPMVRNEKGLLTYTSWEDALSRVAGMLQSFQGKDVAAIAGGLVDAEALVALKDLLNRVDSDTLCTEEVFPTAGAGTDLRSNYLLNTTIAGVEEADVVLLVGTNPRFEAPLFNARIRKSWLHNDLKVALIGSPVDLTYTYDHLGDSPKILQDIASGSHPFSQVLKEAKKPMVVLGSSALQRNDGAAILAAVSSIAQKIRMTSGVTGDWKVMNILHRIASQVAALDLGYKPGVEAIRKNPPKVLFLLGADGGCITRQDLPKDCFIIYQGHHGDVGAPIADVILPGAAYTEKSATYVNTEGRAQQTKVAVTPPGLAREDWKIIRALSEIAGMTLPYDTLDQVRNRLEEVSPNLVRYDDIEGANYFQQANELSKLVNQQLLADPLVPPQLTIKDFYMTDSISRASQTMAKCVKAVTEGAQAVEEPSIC
inactive: vemurafenib 0.041 | [1] 0.018 | barasertib 0.011 | [2] -0.032 | volasertib -0.001 | [3] 0.016 | [4] -0.006 | [5] -0.027 | saracatinib -0.004 | sotrastaurin 0.054

NEDD8 (UniProt Q15843)
UniProt Q15843, sequence (Q15843 whole entry, looked up): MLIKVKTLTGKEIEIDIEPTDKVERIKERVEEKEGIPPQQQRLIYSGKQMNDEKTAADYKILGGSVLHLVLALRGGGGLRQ
inactive: vemurafenib 0.063 | [1] 0.019 | barasertib 0.113 | [2] -0.003 | volasertib 0.045 | [3] 0.041 | [4] 0.025 | [5] -0.107 | saracatinib 0.02 | sotrastaurin 0

PANK4 (UniProt Q9NVE7)
UniProt Q9NVE7, sequence (Q9NVE7 whole entry, looked up): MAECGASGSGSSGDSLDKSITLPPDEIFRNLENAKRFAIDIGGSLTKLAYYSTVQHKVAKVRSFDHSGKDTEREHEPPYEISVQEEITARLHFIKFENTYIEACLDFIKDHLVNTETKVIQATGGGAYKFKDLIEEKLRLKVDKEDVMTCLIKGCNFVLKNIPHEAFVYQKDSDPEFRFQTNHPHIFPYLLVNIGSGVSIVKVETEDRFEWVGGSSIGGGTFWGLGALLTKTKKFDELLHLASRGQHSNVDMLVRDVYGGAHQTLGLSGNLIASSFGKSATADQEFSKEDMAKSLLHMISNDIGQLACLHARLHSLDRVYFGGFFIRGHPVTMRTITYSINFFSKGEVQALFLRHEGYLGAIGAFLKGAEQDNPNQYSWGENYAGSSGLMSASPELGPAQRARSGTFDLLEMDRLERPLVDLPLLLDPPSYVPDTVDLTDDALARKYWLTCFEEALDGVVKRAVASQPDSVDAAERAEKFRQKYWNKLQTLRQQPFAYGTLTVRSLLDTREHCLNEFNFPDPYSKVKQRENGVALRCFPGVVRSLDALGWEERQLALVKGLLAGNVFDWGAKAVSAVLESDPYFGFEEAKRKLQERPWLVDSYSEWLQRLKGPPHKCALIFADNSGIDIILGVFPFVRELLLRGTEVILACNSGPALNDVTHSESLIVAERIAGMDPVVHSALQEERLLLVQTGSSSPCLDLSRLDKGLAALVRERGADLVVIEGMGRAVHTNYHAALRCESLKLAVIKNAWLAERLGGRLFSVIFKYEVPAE
inactive: vemurafenib 0.026 | [1] 0.011 | barasertib 0.054 | [2] -0.051 | volasertib -0.091 | [3] 0.003 | [4] -0.136 | [5] 0.077 | saracatinib 0.001 | sotrastaurin 0.012

PANK2 (UniProt Q9BZ23)
UniProt Q9BZ23, sequence (Q9BZ23 whole entry, looked up): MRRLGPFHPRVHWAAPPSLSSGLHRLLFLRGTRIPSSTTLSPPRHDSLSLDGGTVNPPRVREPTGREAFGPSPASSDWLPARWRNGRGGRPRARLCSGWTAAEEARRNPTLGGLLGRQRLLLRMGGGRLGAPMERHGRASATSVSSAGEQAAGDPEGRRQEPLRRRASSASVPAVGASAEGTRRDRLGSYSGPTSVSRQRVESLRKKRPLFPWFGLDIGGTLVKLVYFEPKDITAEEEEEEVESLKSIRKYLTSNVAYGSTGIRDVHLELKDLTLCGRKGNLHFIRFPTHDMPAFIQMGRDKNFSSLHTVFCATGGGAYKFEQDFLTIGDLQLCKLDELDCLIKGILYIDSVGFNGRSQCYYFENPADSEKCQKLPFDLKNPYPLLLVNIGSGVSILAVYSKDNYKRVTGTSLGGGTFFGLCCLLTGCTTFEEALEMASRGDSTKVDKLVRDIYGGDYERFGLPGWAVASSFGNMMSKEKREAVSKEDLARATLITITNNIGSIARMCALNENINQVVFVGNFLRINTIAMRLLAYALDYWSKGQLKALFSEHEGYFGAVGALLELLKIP
inactive: vemurafenib 0.093 | [1] -0.036 | barasertib -0.047 | [2] 0.011 | volasertib -0.086 | [3] 0.002 | [4] -0.167 | [5] -0.057 | saracatinib 0.068 | sotrastaurin 0.027

MYCBP2 (UniProt O75592)
inactive: vemurafenib -0.026 | [1] 0.036 | barasertib 0.037 | [2] 0.017 | volasertib -0.019 | [3] -0.01 | [4] -0.117 | [5] 0.083 | saracatinib 0.033 | sotrastaurin -0.029

NPLOC4 isoform 2 (UniProt Q8TAT6)
UniProt Q8TAT6, sequence (Q8TAT6 whole entry, looked up): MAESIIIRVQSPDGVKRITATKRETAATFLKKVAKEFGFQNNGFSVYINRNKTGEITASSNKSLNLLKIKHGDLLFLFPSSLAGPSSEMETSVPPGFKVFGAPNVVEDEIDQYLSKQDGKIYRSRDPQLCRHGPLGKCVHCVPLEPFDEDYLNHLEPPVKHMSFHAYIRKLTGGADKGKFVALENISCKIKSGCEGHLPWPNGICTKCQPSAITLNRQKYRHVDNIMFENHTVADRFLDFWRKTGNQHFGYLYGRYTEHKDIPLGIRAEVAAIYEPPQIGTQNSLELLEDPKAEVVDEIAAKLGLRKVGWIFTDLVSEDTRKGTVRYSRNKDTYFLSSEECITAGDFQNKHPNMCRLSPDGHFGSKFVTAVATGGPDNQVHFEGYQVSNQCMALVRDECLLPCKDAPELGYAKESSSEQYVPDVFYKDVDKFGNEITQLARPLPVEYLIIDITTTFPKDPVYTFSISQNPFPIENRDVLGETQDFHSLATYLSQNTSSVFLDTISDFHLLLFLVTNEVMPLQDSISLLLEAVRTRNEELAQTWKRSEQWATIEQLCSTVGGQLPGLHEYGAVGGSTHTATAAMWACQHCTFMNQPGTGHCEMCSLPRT
inactive: vemurafenib -0.011 | [1] 0.025 | barasertib -0.019 | [2] 0.025 | volasertib -0.011 | [3] -0.016 | [4] -0.066 | [5] 0.007 | saracatinib 0.004 | sotrastaurin -0.005
